Consider 68 molecules from PubChem BioAssay AID504832 (National Center for Advancing Translational Sciences (NCATS), 2011).

The campaign covered roughly 310,000 compounds. About 18,000 (5.8%) were called active. Inconclusive results (about 22%) are left out. This is one part of a sample in which actives are shown more often than they occur. Calls come from the whole dose curve; as a rule, active = well fitted inhibition curve with a large enough effect; inconclusive = small, poorly fitted or top-dose-only effect, or another doubt; inactive = no such curve, though single readings can be large or run the other way.
% is set by controls: 0 for no effect and ±100 for the full control effect; potency is the fitted concentration of half-maximal effect.

This test in a line: Primary qHTS for delayed death inhibitors of the malarial parasite plastid, 48 hour incubation. The note with it: P. falciparum luciferase growth in erythrocytes; series mostly up to 28.7 µM; activity change, negative = inhibition: at the top concentration. The method in brief:
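Compounds are pin-transferred into medium, infected erythrocytes (2% hematocrit, 0.1% parasitemia final) are added, and plates sit one parasite generation at 37 C in 5% CO2. Detection reagent is then added and luminescence measured.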
For orientation: Quantitative high-throughput screening tests each substance at several concentrations.
Regarding `CCN(CC(=O)NCc1cccs1)C(=O)c1ccc(OC)c(S(=O)(=O)N2CCOCC2)c1`, the “activity change, negative = inhibition” value is 1.87% (inactive).
For `Cc1ccc(-c2csc(NC(=O)c3cnccn3)n2)cc1C`, the “activity change, negative = inhibition” value is 20.3% (inactive).
The same measure, in the same setting: the same measure for `CCc1ccccc1NC(=O)c1cccs1`: 39.7% (inactive).
In the case of `Cc1ccc(OCCC(=O)OCC(=O)N2c3ccccc3NC(=O)C2(C)C)cc1`, the “activity change, negative = inhibition” value is -0.565% (inactive).
As for `O=C(CN(Cc1ccc(Br)cc1)S(=O)(=O)c1ccccc1)NCc1ccncc1`, the “activity change, negative = inhibition” value is -5.45% (inactive).
Take `COC(=O)c1ccc(NC(=O)CSc2nncn2-c2cccnc2)cc1`: the “activity change, negative = inhibition” value was 50.5% (inactive).
In the case of `Cc1cc(NC(=O)c2cnn3cccnc23)n(-c2ccccc2)n1`, the “activity change, negative = inhibition” value was -9.66% (inactive).
On the same count and under the same terms, the same measure for `Cc1cc(C)c(S(=O)(=O)Nc2c(C)n(C)n(-c3ccccc3)c2=O)cc1[N+](=O)[O-]`: -7.18% (inactive).
Regarding `COc1cc(/C=N/Nc2nc3ccccc3s2)ccc1O`, the “activity change, negative = inhibition” value was 60.1% (inactive).
For `COc1ccc(/C=N/NC(=O)C2CC2)c(OC)c1OC`, the “activity change, negative = inhibition” value was 22.7% (inactive).
Still for that read-out and setting: the same measure for `COc1ccc(C/C(N)=N/OC(=O)c2ccco2)cc1OC`: 6.03% (inactive).
Consider `C=CCOC(=O)C1=C(C)NC(SCC(=O)OCC)=C(C#N)C1c1ccc(C)cc1` (stereo not drawn), for which the “activity change, negative = inhibition” value is 3.68% (inactive).
As for `COc1ccc2oc(=O)cc(CN3CCOCC3)c2c1`, the “activity change, negative = inhibition” value is -29% (inactive).
In the case of `Cc1ccccc1NC(=O)C(C)OC(=O)CCC(=O)N(CC(C)C)c1c(N)n(CC(C)C)c(=O)[nH]c1=O` (stereo not drawn), the “activity change, negative = inhibition” value was -7.74% (inactive).
Same read-out and setting: the same measure for `COc1cc(C2C3=C(CCCC3=O)OC3=C2C(=O)CCC3)ccc1OCC(=O)Nc1ccccc1`: -26.2% (inactive); for `COc1ccc(OC)c(S(=O)(=O)n2c([N+](=O)[O-])cnc2C)c1`: 17.9% (inactive).
For the molecule `CC1(C)CC(=O)CC2(C1)NCC(c1ccccc1Cl)c1c2[nH]c2ccccc12` (stereo not drawn), the Potency is 10.4 µM (active).
As to `CCOC(=O)C1CCCN(S(=O)(=O)c2ccc(-n3cnnn3)c(C)c2)C1` (stereo not drawn), the “activity change, negative = inhibition” value is -3.15% (inactive).
Same read-out and setting: the same measure for `C#Cc1ccc([C@@H]2C=C(C(=O)O)O[C@H](OCCCCO)C2)cc1`: 43.4% (inactive); for `O=C(CCN1C(=O)[C@@H]2Cc3ccccc3CN2C1=O)NCc1ccccc1`: 8.13% (inactive).
Take `Cc1ccc(S(=O)(=O)N(C)C)cc1NC(=O)c1ccc(-n2cncn2)c([N+](=O)[O-])c1`: the “activity change, negative = inhibition” value is -0.637% (inactive).
Consider `Nc1cccc(-c2cc(-c3ccccc3)nc(-c3cccc(N)c3)n2)c1`, for which the Potency was 10.4 µM (active).
On to `CCN(c1ccccc1)S(=O)(=O)c1ccc(OCC(=O)N2CCCC2)cc1`, for which the Potency is 9.28 µM (active).
With `CC(=O)Nc1ccc(NC(=O)CSc2nnnn2C2CCCCC2)cc1`, the “activity change, negative = inhibition” value was 0.533% (inactive).
`CCOC(=O)c1cnc(-c2ccccc2)nc1Oc1ccc(C)cc1`: the Potency is 3.29 µM (active).
As to `O=C(O)c1cccnc1Sc1ncnc2sc3c(c12)CCC3`, the “activity change, negative = inhibition” value is -7.35% (inactive).
On the same count and under the same terms, in the case of `O=C(NCc1ccco1)C(c1ccncc1)N(C(=O)Cn1nnc2ccccc21)c1ccccc1` (stereo not drawn) it was -14% (inactive); in that of `O=C(NCCc1nnc2ccc(SCC(=O)N3CCOCC3)nn12)c1ccccc1`, 20.3% (inactive); in that of `Cc1cc(C)n2nc(CNS(=O)(=O)c3c(F)c(F)c(F)c(F)c3F)nc2n1`, 0% (inactive).
For `CCOc1ccc(C(=O)Nc2ccc(S(=O)(=O)Nc3cc(C)on3)cc2)cc1`, the “activity change, negative = inhibition” value is 5.82% (inactive).
Still for that read-out and setting: in the case of `COc1cc(/C=N/NC(=O)Cc2ccccc2)cc(OC)c1OC` it was 6.42% (inactive).
On to `COc1ccc(CC(=O)N/N=C(\C)c2ccccn2)cc1`, for which the Potency is 3.29 µM (active).
For the molecule `CC(=O)c1c(C)[nH]c(C(=O)CN2C(=O)NC(C)(C)C2=O)c1C`, the “activity change, negative = inhibition” value is 16.6% (inactive).
Consider `Cc1cccc(-c2c(NC(=O)c3ccco3)oc3ccc(Cl)cc3c2=O)c1`, for which the “activity change, negative = inhibition” value was 26.5% (inactive).
For the molecule `O=C(CCCCCn1c(=S)[nH]c2ccsc2c1=O)NC1CCCCC1`, the “activity change, negative = inhibition” value was -9.79% (inactive).
Regarding `CCOc1ccc(NC(=O)c2cc(C)nc3ccccc23)cc1`, the “activity change, negative = inhibition” value is 1.76% (inactive).
In the case of `COc1ccc(-c2nnc3n2CCCCC3)cc1`, the “activity change, negative = inhibition” value was 17.4% (inactive).
Regarding `COc1cccc(CNC(=O)CCC2CCCN(C(=O)c3cc(C)[nH]n3)C2)c1` (stereo not drawn), the “activity change, negative = inhibition” value is 0% (inactive).
For the molecule `c1ccc(C2CNCc3c2ccc2ccccc32)cc1` (stereo not drawn), the Potency was 10.4 µM (active).
Regarding `CC(C)=N/N=C1/NC(=O)C(Cc2ccccc2)S1` (stereo not drawn), the “activity change, negative = inhibition” value is -27.8% (inactive).
On the same count and under the same terms, the same measure for `O=C(Nc1ccc(S(=O)(=O)NCC2CCCO2)cc1)c1ccc(F)cc1` (stereo not drawn): -4.09% (inactive); for `O=C1NCCn2nc3ccccc3c21`: 2.57% (inactive).
On the same count and under the same terms, in the case of `CC(=O)Nc1ccc(C(=O)N(C2=NC(C)CS2)c2ccc(Cl)cc2)cc1` (stereo not drawn) it was 9.6% (inactive); in that of `COCCNC(=O)C(c1ccc(C)o1)N(Cc1ccccc1)C(=O)Cn1nnc2ccccc21` (stereo not drawn), -22.6% (inactive); in that of `COc1cccc(C(=O)NNC(=O)c2cccc(F)c2)c1`, 106% (inactive).
In the case of `Cc1cc(NC(=O)CSCc2ccccc2C)no1`, the “activity change, negative = inhibition” value was 14.7% (inactive).
On the same count and under the same terms, the same measure for `CCc1ccc(N(CC(=O)NCc2cccnc2)S(=O)(=O)c2ccccc2)cc1`: 97.9% (inactive).
Still for that read-out and setting: the same measure for `CN(C(=O)COc1ccccc1)c1nnc(-c2ccncc2)s1`: 10.5% (inactive).
Consider `Clc1ccc(C[n+]2cc(-c3ccccc3)n3c2CCC3)cc1`, for which the Potency is 1.04 µM (active).
For `COc1cc(NC(=O)c2ccccc2)c(OC)cc1NC(=O)Cc1ccccc1`, the “activity change, negative = inhibition” value is -22.9% (inactive).
For the molecule `Cc1ccc(NC(=O)NC(=O)c2ccccc2)cc1F`, the “activity change, negative = inhibition” value was 200% (inactive).
Take `Cc1ccc(S(=O)(=O)CCC(=O)Nc2nnc(CC(C)C)s2)cc1`: the “activity change, negative = inhibition” value was -11.3% (inactive).
Consider `COc1ccc(-c2c(-c3ccc(OC)cc3O)nc(C)nc2C(F)(F)F)cc1`, for which the Potency was 7.38 µM (active).
With `COc1cccc(-c2nc(CS(=O)CC(=O)NCc3ccc(F)cc3)c(C)o2)c1` (stereo not drawn), the “activity change, negative = inhibition” value was 27.8% (inactive).
With `CCc1ccccc1OCC(=O)Nc1ccc(C)c(S(=O)(=O)N2CCCCCC2)c1`, the Potency is 10.4 µM (active).
For the molecule `CCc1cccc(CC)c1NC(=O)COc1ccccc1C(=O)c1cc(C#N)c(=O)n(C2CCCCC2)c1`, the Potency is 5.86 µM (active).
`COc1ccc(NC(=O)N2CCCC2C(=O)NCc2ccccc2Cl)cc1` (stereo not drawn): the “activity change, negative = inhibition” value is -14.8% (inactive).
Take `N#C/C(=C\c1ccc(-c2cccc([N+](=O)[O-])c2)o1)C(=O)NCCN1CCOCC1`: the Potency was 10.4 µM (active).
For `COc1ccccc1C(CNC(=O)c1cccc(S(=O)(=O)Nc2ccc(F)cc2)c1)N(C)C` (stereo not drawn), the Potency was 13.1 µM (active).
As to `COc1cccc(N(CC(=O)NC2CCCC2)C(=O)CCCC(=O)Nc2ccccn2)c1`, the “activity change, negative = inhibition” value was -5.82% (inactive).
As to `CCC(C)C(N=C1NS(=O)(=O)c2ccccc21)C(=O)N1CCC(C)CC1` (stereo not drawn), the “activity change, negative = inhibition” value is -15% (inactive).
On to `O=C1NNC(c2ccccc2)=N/C1=C\c1ccc(Cl)cc1`, for which the Potency is 6.57 µM (active).
For the molecule `CCC(NC(=O)c1cc(COc2ccc(F)c(F)c2)on1)c1ccncc1` (stereo not drawn), the “activity change, negative = inhibition” value was -12.4% (inactive).
Still for that read-out and setting: in the case of `CCOC(=O)Cc1csc(NC(=O)C(C)(C)C)n1` it was 34.9% (inactive).
Consider `COc1ccc(O)c(/C=N/N=C/c2cccc([N+](=O)[O-])c2)c1`, for which the “activity change, negative = inhibition” value was 3.03% (inactive).
Still for that read-out and setting: the same measure for `COc1cc(C(=O)N2CCN(C3CCC(C)CC3)CC2)cc(OC)c1OC` (stereo not drawn): -13.2% (inactive).
Regarding `COc1ccc(NC(=O)CN2C(=O)COc3ccc(S(=O)(=O)N4CCOCC4)cc32)c(OC)c1`, the “activity change, negative = inhibition” value is 0% (inactive).
In the case of `Cc1cc(CNC(=O)C2CCC(=O)N(CCc3ccc(Cl)cc3)C2)no1` (stereo not drawn), the “activity change, negative = inhibition” value is -6.17% (inactive).
